In the library only some 4.1% were active in any assay of this set; here they are far more common.
Sm TGR block: inhibitors of Schistosoma mansoni thioredoxin glutathione reductase | Q962Y6 | purified TGR, DTNB reduction, TNB absorbance 405 nm | Potency, µM (top dose mostly 114 µM), for the others: top-dose activity change, negative = inhibition, actives largely listed as inhibitors | 3% of 360,000 active | AID 485364; note: nearly all actives have a fitted effect of over 60% in size
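TGR 20 nM + NADPH 100 uM (dispensed conc.), cpd preinc 15 min RT; start with NADPH (500 uM addition) then DTNB (15 mM addition). Kinetic TNB absorbance, 405 nm filter. Four-parameter Hill fit across titration.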
AMA1-RON2 inh: disrupts binding of P. falciparum AMA1 to RON2; Potency, µM (highest dose often 58.2 µM), for the others: at the highest dose activity change, negative = inhibition, most hits filed as inhibitors; AID 720542; AlphaScreen AMA1-biotinylated RON2 peptide binding; 0.2% of 360,000 active;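 note: 0% = vehicle wells and -100% = peptide control; nearly all actives have a fitted effect of over 45% in size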
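AMA1 (3D7) with his tag at 25 nM final met compounds first, then biotinylated RON2 peptide at 25 nM; detection used donor plus acceptor beads, 10 µg/mL apiece, read by AlphaScreen after 30 min at room temperature.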
FMDV inh: antivirals against foot and mouth disease virus; AID 1159524; 1.2% of 410,000 active; Potency, µM (series often up to 57.9 µM), for inactives: at the top dose activity change, negative = inhibition, usual class: inhibitors; FMDV antiviral cell-based qHTS; calls by dose curve; tested in HEK293T cells; note: read-out not given here; nearly all actives have a fitted effect of over 45% in size
AmpC inh no detg: AmpC beta-lactamase inhibition without detergent; P00811; AmpC nitrocefin hydrolysis, absorbance 480 nm, 0.0001% Triton; Potency, µM (series often up to 57.1 µM), for inactives: at the top dose activity change, negative = inhibition, most hits filed as inhibitors; 0.52% of 330,000 active;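 note: plate controls were no compound for no effect and no enzyme for full effect; nearly all actives have a fitted effect of over 20% in size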
Target sequence (P00811 whole entry, looked up): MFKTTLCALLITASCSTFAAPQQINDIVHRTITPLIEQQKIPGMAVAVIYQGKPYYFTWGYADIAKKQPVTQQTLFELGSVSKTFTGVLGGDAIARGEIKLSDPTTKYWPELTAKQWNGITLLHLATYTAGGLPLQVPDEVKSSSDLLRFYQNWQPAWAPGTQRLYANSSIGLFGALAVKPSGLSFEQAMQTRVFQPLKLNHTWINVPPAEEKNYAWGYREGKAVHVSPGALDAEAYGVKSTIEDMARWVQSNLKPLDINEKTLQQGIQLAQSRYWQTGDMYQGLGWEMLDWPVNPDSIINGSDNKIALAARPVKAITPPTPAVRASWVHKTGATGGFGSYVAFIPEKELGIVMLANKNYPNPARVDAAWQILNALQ
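AmpC (5.3 nM in the dispensed reagent) in 20 mM phosphate pH 7.0 with 0.01% (detergent screen) or 0.0001% Triton X-100 was preincubated with compounds for 15 min at room temperature. Nitrocefin was then added from an 800 uM solution, and hydrolysis was followed at 480 nm.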
AmpC detergent: AmpC beta-lactamase inhibition with detergent present | P00811 | AmpC hydrolysis of nitrocefin, absorbance 480 nm, 0.01% Triton | Potency, µM (doses to about 114 µM), without a hit: at the top dose activity change, negative = inhibition, most hits filed as inhibitors | 0.041% of 370,000 active | AID 485294;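 note: 0% = no-compound wells and -100% = no-enzyme wells; nearly all actives have a fitted effect of over 25% in size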
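AmpC (5.3 nM in the dispensed reagent) in 20 mM phosphate pH 7.0 with 0.01% (detergent screen) or 0.0001% Triton X-100 was preincubated with compounds for 15 min at room temperature. Nitrocefin was then added from an 800 uM solution, and hydrolysis was followed at 480 nm.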
An asterisk follows results filed as active; ? = inconclusive; . = not tested or not shown; ! = not confirmed by another sample; [ ] = another dose, or the depositor's remark. Unless noted, calls come from the whole dose curve; as a rule, active = well fitted curve in the direction sought with a large enough effect; inconclusive = small, poorly fitted or top-dose-only effect, or another doubt; inactive = no such curve, though single readings can be large; an effect the other way counts as inactive or inconclusive. Unless noted, % is set by controls: 0 for no effect and ±100 for the full control effect; potency is the fitted concentration of half-maximal effect.

SMILES | Sm TGR block | AMA1-RON2 inh | FMDV inh | AmpC inh no detg | AmpC detergent
Cc1ccc(C)c(N2CCN(C(=O)C3CCN(c4nc(C)cc(C)n4)CC3)CC2)c1 | -3% | -2% | 18µM* | 134% | ?
O=C(CN(Cc1cccs1)C(=O)CSc1nnc(COc2ccccc2)o1)NC1CCCCC1 | -17% | 12% | 40µM* | -7% | -10%
Cc1ccc(-n2c(=O)c3c(C)c(C)sc3n(CC(=O)NCc3ccccc3)c2=O)cc1C | -3% | . | -14% | . | 2%
O=C(C[n+]1cn(C(F)F)c2ccccc21)c1ccc(OC(F)F)cc1 | 7.1µM* | 25% | 38% | -25% | -2%
CC(C)(C)C1CCC(=NNC(=O)c2cc3c(s2)CCCC3)CC1 (stereo not drawn) | -10% | 43% | -11% | -34% | -11%
Cc1ccc(NC(=O)Cn2nc(N3CCN(c4ccccc4)CC3)ccc2=O)cc1F | 0% | . | -28% | . | ?
Cc1ccc2nc(/C(C#N)=C\c3ccc(Oc4ccc([N+](=O)[O-])cn4)cc3)[nH]c2c1 | -11% | 24% | -28% | 28µM* | -6%
COc1ccc(CC(=O)Nc2cccc(-c3ccc4nnc(C)n4n3)c2)cc1OC | 0% | -9% | 20µM* | 35% | -1%
Cc1ccc(O)c(NC(=O)CCS(=O)(=O)c2nc(-c3cccs3)cc(C(F)(F)F)n2)c1 | 18µM* | . | ? | . | 7%
COCCc1ncc(CN2CCCCC2C(=O)Nc2ccc(Oc3ccccc3)nc2)cn1 (stereo not drawn) | -24% | 2% | 8% | 63% | 2%
Cc1nc(Nc2ccc(C(=O)O)cc2)sc1-c1ccccc1 | -1% | -16% | 7.1µM* | -24% | 12%
CCCCn1c(CCl)nc2cc(S(=O)(=O)N3CCOCC3)ccc21 | . | -10%[11.6 µM] | 32µM* | -14% | .
CCOc1ccc(C(C)=O)cc1CSC(=N)N | -8% | 14% | -13% | -8% | 0%
Cc1ccccc1NC(=O)C(=Cc1ccc(C(=O)O)cc1)C(=O)Nc1ccccc1C | -8% | 4% | 5.6µM* | -25% | 1%
O=C(c1ccco1)N1CCN(C(=O)c2ccc(CS(=O)c3ccc(Cl)cc3)o2)CC1 (stereo not drawn) | 40µM* | -7% | -8% | 2% | 0%
CCCN1C(=O)/C(=C/c2nc3ccccc3c(=O)[nH]2)c2ccccc21 | 3% | -9% | 0% | -14% | 1%
CCCCCCCC/C=C\CCCCCCCCOC[C@H](COP(=O)([O-])OCC[N+](C)(C)C)OC(C)=O | . | . | 8%[6.7 µM] | . | .
CCN(CC)Cc1cc(C(C)=O)ccc1OCC(C)C | 18µM* | -8% | -7% | 6% | ?
Cc1ccc(-n2nc(-c3ccco3)cc2C(=O)O)cc1 | 25µM* | -8% | -5% | -35% | -9%
COc1cc(-c2c(OC)cccc2OC)cc2c1OCCN(Cc1cn[nH]c1-c1ccc(Cl)cc1)C2 | . | . | -1% | . | .
Cc1ccccc1CS(=O)(=O)Cc1ccc(C(=O)NCc2ccccn2)o1 | 13µM* | 98% | 11% | -2% | 0%
COc1ccc(NC(=O)CSC2=Nc3ccccc3C3=NC(CC(=O)NCCc4ccccc4)C(=O)N23)cc1 (stereo not drawn) | 13% | . | 8% | . | 8%
Cc1cccc(C(=O)Nc2ccc(C(=O)OCc3cc(=O)n4nc(C5CC5)sc4n3)cc2)c1 | -1% | . | 14µM* | . | -2%
Cc1c(C(=O)N2CCCC2)sc2ncnc(NCCc3ccccn3)c12 | . | . | -4% | . | .
O=C(C1CCN(c2ncnc3c2nc2n3CCCCC2)CC1)N1CCN(c2ccc(F)cc2)CC1 | -15% | -11% | 32µM* | 93% | 4%
Cc1onc(-c2c(Cl)cccc2Cl)c1C(=O)N[C@@H]1C(=O)N2[C@@H]1SC(C)(C)[C@@H]2C(=O)O | -13% | 11% | -11% | 0.1µM*! | 0.045µM*

Compound activity deposited in PubChem by National Center for Advancing Translational Sciences (NCATS).
